The results in this text go back to PubChem BioAssay (NCATS).

Values joined by “and” are separate entries in the source; they are usually repeats but may differ in a detail not shown here. Identical values can stand only once. Inconclusive results are not listed. Active and inactive are the calls of the source. Unless noted, the call rests on the fitted dose curve; in most records, active means well fitted curve in the direction sought with a large enough effect; inconclusive means small, poorly fitted or top-dose-only effect, or another doubt; inactive means no such curve, though single readings can be large; an effect the other way counts as inactive or inconclusive. A value given as a limit tells only on which side of the number the result lay.

Test [1] can be described thus: Stat Signaling Pathway (AID 446; active means well fitted curve in either direction with a large enough effect, not every such curve was filed as active;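 further: ME-180 cervical cancer cells given 40 pM IL-6 alongside compound; SIE-controlled beta-lactamase reporter measured as 460/530 nm FRET emission ratio; on the % scale 0 is the no-effect control and ±100 the full control effect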). The gist of the method: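 Compound effects on IL-6-induced STAT reporter activity were measured in ME-180 cells. After overnight culture, cells were co-treated with 40 pM IL-6 for 5 hrs before beta-lactamase substrate loading at room temperature.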
For test [2], the target named is Glucocorticoid receptor (Homo sapiens) (UniProt P04150). As to the kind of experiment: GR-GFP Redistribution (AID 450;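 active means compounds whose dose series gives a full or clear partial fitted curve of increased nuclear translocation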; further: potency means the concentration at half of the fitted maximal effect). Conditions: U2OS GR-GFP nuclear translocation, laser cytometry, 2 h.
Chain of Glucocorticoid receptor (Homo sapiens) (P04150 whole entry, looked up): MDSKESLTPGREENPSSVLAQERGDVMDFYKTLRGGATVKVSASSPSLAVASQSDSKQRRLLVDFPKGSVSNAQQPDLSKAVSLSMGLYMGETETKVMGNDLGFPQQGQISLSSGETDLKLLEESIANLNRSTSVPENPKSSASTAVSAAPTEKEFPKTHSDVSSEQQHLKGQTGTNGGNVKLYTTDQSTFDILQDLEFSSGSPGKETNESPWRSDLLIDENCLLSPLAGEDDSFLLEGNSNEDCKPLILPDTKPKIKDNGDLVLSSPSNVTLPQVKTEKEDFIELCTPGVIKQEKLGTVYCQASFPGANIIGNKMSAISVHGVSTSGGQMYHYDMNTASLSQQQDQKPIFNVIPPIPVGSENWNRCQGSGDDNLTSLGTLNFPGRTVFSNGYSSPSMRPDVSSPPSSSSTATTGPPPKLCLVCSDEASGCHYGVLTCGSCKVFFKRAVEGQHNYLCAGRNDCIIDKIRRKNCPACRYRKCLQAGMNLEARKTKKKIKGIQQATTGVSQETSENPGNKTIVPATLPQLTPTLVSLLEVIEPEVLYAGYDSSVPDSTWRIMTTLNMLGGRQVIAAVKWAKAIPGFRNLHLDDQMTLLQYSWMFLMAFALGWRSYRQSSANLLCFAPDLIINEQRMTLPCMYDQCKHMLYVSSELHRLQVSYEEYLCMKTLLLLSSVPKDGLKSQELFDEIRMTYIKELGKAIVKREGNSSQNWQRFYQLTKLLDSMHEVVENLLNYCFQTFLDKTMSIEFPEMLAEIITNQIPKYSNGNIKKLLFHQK
Test [3] shares this target. As to the kind of experiment: GR-EFC Redistribution (AID 451; calls by dose curve; further: potency means the concentration at half of the fitted maximal effect). As to conditions: CHO-K1 GR-EFC translocation, beta-gal luminescence, 2 h. The gist of the method:
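CHO-K1 cells stably expressing nuclear-localized β-gal enzyme acceptor and GR fused C-terminally to the enzyme donor fragment; ligand-driven nuclear translocation restores β-gal by complementation. Compounds titrated up to 46 uM final, 2 h at 37 °C; luminescence read.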

The target in test [4] is 3',5'-cyclic-AMP phosphodiesterase 4B (Homo sapiens) (UniProt Q07343). As to the kind of experiment: qHTS Assay for Inhibitors of PDE-IV (AID 607; active means well fitted activation curve with a large enough effect in the main read-out, with a control signal flat, not every such curve was filed as active; further: % of control where 0% means no effect). The method, boiled down: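 ACTOne HEK293 cells carry a modified cAMP-gated CNG channel and express endogenous PDE4; plated 1000 cells/well, compounds up to 22.9 uM final. Membrane-potential dye fluorescence (ex 535/em 590) was read; parental cells received 10 uM forskolin + 100 uM RO 20-1724.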
Chain of 3',5'-cyclic-AMP phosphodiesterase 4B (Homo sapiens) (Q07343 whole entry, looked up): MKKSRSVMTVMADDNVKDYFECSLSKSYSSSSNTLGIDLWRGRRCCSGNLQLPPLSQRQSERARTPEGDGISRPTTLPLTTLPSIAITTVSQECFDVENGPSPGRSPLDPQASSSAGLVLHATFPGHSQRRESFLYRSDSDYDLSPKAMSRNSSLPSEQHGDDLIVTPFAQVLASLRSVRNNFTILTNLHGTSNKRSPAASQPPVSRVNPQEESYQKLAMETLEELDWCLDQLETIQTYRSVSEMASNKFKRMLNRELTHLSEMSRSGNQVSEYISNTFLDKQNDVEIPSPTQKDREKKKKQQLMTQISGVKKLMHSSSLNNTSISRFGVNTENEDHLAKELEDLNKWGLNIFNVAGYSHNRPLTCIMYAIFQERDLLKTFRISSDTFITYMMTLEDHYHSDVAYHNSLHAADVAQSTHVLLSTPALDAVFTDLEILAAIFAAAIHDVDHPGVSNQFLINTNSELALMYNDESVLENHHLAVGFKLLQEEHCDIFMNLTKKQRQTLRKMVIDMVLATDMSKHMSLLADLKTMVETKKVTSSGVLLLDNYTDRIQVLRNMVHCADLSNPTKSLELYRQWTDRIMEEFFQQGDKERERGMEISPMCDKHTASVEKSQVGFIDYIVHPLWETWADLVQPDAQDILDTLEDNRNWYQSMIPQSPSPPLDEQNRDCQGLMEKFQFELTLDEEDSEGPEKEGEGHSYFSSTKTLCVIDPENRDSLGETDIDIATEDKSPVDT
A general note: qHTS replaces the single test concentration by a dilution series.

Test [5] in a line: Confirmation and Secondary Assay for Modulators of Hemoglobin Beta Chain Splicing at IVS2 654 locus (AID 910).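 Further: per-well total GFP intensity by laser scanning cytometry after 2-day treatment; % of control where 0% means no effect.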 The gist of the method: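 HeLa cells stably carrying EGFP interrupted by mutant beta-globin IVS2-654 intron (CMV-driven) were treated with compound for 2 days at 37C; corrected splicing was scored as total peak GFP intensity per well (488 nm excitation, 500-520 nm emission).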

Test [6] can be described thus: Confirmation and Secondary Assay for Modulators of Hemoglobin Beta Chain Splicing at IVS2 705 locus (AID 930).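 Further: HeLa cells stably expressing the EGFP-705 splicing reporter; GFP fluorescence per well restored by corrected splicing of the IVS2-705 intron in EGFP; % of control where 0% means no effect.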 The method, boiled down: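 Splice-correction reporter: EGFP cDNA split by beta-globin intron 2 bearing the 705 mutation, stably in HeLa. Compound incubation 2 days, 37C; fluorescent objects 5-250 µm summed per well.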
Test [7] in a line: qHTS Assay for Lipid Storage Modulators (AID 1519; calls by dose curve; on activity change, negative = inhibition: on the % scale 0 is the no-effect control and ±100 the full control effect). As to conditions: Drosophila S3 cells, BODIPY lipid droplet/cell ratio, laser cytometry, cells loaded with oleic acid. The gist of the method: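 Cells seeded at 5,000 per well were treated with compounds over a concentration series and loaded with oleic acid (400 uM, as added). Lipid droplet fluorescence (488 nm excitation, 500-530 nm channel) was read by laser-scanning cytometry and normalized to 20 uM Triacsin C.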

The target in test [8] is Ubiquitin carboxyl-terminal hydrolase 1 (Homo sapiens) (UniProt O94782). Nature of the test: Inhibitors of USP1/UAF1: Pilot qHTS (AID 504865).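 Further: rhodamine fluorescence freed from ubiquitin-rhodamine substrate followed over time; top concentration of the series differs between compounds; on the % scale 0 is the no-effect control and ±100 the full control effect; nearly all actives have a fitted effect of over 35% in size.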 The method, boiled down:
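In 50mM HEPES pH 7.8 containing 0.5mM EDTA, 1mM TCEP, 0.1 mg/ml BSA and 0.01% Tween-20, 1nM USP1/UAF1 is exposed to compound for 15 min, then Ub-Rho (150nM final) is added and fluorescence is read over time.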

Test [9] addresses DNA dC->dU-editing enzyme APOBEC-3G (Homo sapiens) (UniProt Q9HC16). As to the kind of experiment: qHTS for inhibitors of Vif-A3G interactions: Validation (AID 588379). Further: 0% is about no effect. The method, boiled down:
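Yellow fluorescence (Ex 488, Em 500-530) of Vif-coexpressing HeLa A3G-eYFP cells, scanned by Acumen cytometer, reports blocked A3G degradation. Cells plated at 700/well overnight at 37 deg C before compound addition, then a further overnight compound incubation at 37 deg C.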

Test [10] relates to Zika virus NS2B-NS3 protease. As to the kind of experiment: Primary screen GU AMC qHTS for Zika virus inhibitors (AID 1347154). Further: potency means the concentration at half of the fitted maximal effect; nearly all actives have a fitted effect of over 70% in size. The gist of the method:
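Unlinked Zika NS2B hydrophilic domain/NS3 protease domain noncovalent complex (25 nM final) in 10 mM Tris-HCl pH 8.0, 0.01% Tween 20, with AMC peptide substrate. Fluorescence (ex 340, em 450 nm) change over 15 min, room temperature; percent inhibition fitted to 4-parameter Hill equation.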

For test [11], the system named is Zika virus NS2B-NS3 protease (linked construct). Nature of the test: Primary screen NINDS Rhodamine qHTS for Zika virus inhibitors (AID 1347160). Further: on the % scale 0 is the no-effect control and ±100 the full control effect; nearly all actives have a fitted effect of over 55% in size. The gist of the method:
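Aprotinin served as in-plate control. Conditions: 25 nM linked NS2B-NS3, pH 8.0 Tris buffer, titrated compounds, 15 min preincubation and 15 min reaction with 1.5 microM Rhod110 substrate at room temperature.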

A short description of test [12]: HPAF-II Cancer Cell Toxicity qHTS against the NCATS CANVASS Library (AID 1347346). Further: potency means the concentration at half of the fitted maximal effect; nearly all actives have a fitted effect of over 55% in size. The method, boiled down: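 Cytotoxicity read-out was CellTiter-Glo luminescence after 72 h at 37 degrees C exposure of HPAF-II cells (1000/well) to compounds in an 11-point titration.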
Test [13] in a line: Panc-1005 Cancer Cell Toxicity qHTS against the NCATS CANVASS Library (AID 1347349). Further: potency means the concentration at half of the fitted maximal effect; nearly all actives have a fitted effect of over 60% in size. The gist of the method:
(§1)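 Step one: seed 1000 cells per well. Step two: incubate 4 h. Step three: add test compounds in 11 concentrations. Step four: culture 72 h, then add CellTiter-Glo and record luminescence after 15min.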

The nature of test [14]: SW1088 Cancer Cell Toxicity qHTS against the NCATS CANVASS Library (AID 1347350). Further: nearly all actives have a fitted effect of over 75% in size. The gist of the method:
as §1

A short description of test [15]: COV-362 Cancer Cell Toxicity qHTS against the NCATS CANVASS Library (AID 1347352). Further: potency means the concentration at half of the fitted maximal effect. The method, boiled down:
(§2)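 Toxicity was measured as CellTiter-Glo luminescence after 72 h exposure to an 11-point compound series. Compound was added to 1000 cells/well 4 h after seeding.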

Test [16] in a line: A2780 Cisplatin Sensitive Ovarian Cancer Cell Toxicity qHTS against the NCATS CANVASS Library (AID 1347353). Further: potency means the concentration at half of the fitted maximal effect; nearly all actives have a fitted effect of over 60% in size. The gist of the method:
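Cisplatin-sensitive A2780 ovarian cells (750/well) received compound in 11 concentrations, and were incubated 72 h at 37 °C. ATP content was measured by ATPLite luminescence; bortezomib served as control.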

Test [17] is described as follows: UWB1.289-WTBRCA1 Cancer Cell Toxicity qHTS against the NCATS CANVASS Library (AID 1347354). Further: on the % scale 0 is the no-effect control and ±100 the full control effect. The method, boiled down:
as §2

The nature of test [18]: HEK-293 Cancer Cell Toxicity qHTS against the NCATS CANVASS Library (AID 1347355). Further: potency means the concentration at half of the fitted maximal effect; nearly all actives have a fitted effect of over 65% in size. The method, boiled down: as §2
Test [19] is described as follows: HPAF-II 24hr Apoptosis Induction qHTS against the NCATS CANVASS Library (AID 1347356). Further: 0% is about no effect. The method, boiled down:
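Caspase-Glo 3/7 luminescence, read after 15 min room-temperature development, measures apoptosis in HPAF-II cells treated 24 h at 37 degrees C with an 11-point concentration series; 500 cells/well; doxorubicin control.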

A short description of test [20]: HPAF-II 12hr Apoptosis Induction qHTS against the NCATS CANVASS Library (AID 1347358). Further: 0% is about no effect. The gist of the method: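 Caspase-3/7 activation by DEVD-substrate luminescence (Caspase-Glo 3/7, 15 min, room temperature) after a 12-hour compound exposure in 11 concentrations, of HPAF-II pancreatic cells seeded at 500/well in DMEM with 10% FBS.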

Chain of DNA dC->dU-editing enzyme APOBEC-3G (Homo sapiens) (Q9HC16 whole entry, looked up): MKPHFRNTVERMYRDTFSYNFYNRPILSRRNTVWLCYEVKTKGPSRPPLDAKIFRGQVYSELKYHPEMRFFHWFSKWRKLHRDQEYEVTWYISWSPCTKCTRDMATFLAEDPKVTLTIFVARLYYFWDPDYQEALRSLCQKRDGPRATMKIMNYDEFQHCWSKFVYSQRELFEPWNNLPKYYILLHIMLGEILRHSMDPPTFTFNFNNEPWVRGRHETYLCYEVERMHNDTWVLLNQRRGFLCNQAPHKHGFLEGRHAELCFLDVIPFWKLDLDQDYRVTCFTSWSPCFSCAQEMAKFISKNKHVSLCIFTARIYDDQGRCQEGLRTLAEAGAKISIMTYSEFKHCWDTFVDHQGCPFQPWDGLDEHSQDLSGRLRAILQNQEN
Chain of Ubiquitin carboxyl-terminal hydrolase 1 (Homo sapiens) (O94782 whole entry, looked up): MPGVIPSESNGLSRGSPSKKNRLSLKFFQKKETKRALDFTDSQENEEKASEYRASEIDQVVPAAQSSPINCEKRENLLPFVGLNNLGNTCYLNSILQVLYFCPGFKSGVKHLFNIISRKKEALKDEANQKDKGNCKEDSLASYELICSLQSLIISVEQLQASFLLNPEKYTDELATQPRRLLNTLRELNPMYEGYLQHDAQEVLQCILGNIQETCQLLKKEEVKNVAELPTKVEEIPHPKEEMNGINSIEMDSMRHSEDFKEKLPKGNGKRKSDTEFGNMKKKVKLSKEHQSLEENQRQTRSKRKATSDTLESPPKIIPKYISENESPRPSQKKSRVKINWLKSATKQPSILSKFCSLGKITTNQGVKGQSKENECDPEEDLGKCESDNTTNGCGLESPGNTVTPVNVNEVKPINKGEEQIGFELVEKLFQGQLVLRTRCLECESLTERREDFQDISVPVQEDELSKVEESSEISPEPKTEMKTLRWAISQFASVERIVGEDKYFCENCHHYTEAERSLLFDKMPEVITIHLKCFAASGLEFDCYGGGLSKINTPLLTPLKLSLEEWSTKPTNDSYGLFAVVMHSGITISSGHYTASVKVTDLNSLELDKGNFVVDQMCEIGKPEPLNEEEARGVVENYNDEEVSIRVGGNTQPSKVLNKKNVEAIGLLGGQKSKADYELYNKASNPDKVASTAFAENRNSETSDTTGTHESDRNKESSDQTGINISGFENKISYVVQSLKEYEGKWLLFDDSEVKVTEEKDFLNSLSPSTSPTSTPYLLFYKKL

With `COc1ccc2c(c1)[nH]c1c(C)nccc12`, the result in test [1], in [6], in test [19] and in [20] was inactive. Further, the Potency in test [2] is > 20.6 µM (inactive); in test [3], > 20.6 µM (inactive); in [10], 3.36 µM (active); in test [12], 27.3 µM (active); in test [13], 30.6 µM (active); in [15] it was 38.6 µM (active). Besides, the Potency in test [16] was 19.1 µM (active); in test [18] it was 7.62 µM (active). In addition, the Potency result in [4], in test [5], in test [8], in test [9], in [11] and in [14] was “inactive” in each case. Besides, the Potency entry in [17] is “inactive”. The activity change, negative = inhibition in test [7] (at 25.7 µM (top of the series)) was -4.61% (inactive); in [7] (at 57.5 µM (top of the series)) it was 2.5% (inactive). The max response in test [7] (measured here: cell count channel max response) was -2.86% and 7%; in test [7] (measured here: lipid channel max response), -9.39% and 13.6%.
